Test results reported in PubChem BioAssay AID1565 (Sanford-Burnham Center for Chemical Genomics, 2009).
Among all 290,000 compounds or so, about 3,200 (1.1%) were called active. The sample holds actives, similar compounds and a random draw of the others, so the mix is not that of the screen. Values without a mark were called inactive. No stated cut-off is given here; in the data, active means inhibition above about 60%; inactive means the rest.

The compounds below were run against Phosphoethanolamine/phosphocholine phosphatase (Homo sapiens) (UniProt Q8TCT1) (assay: PubChem AID 1565). Details: recombinant PHOSPHO1, absorbance phosphatase assay; at 13.3 µM; active compounds read high.
Sequence of Phosphoethanolamine/phosphocholine phosphatase (Homo sapiens) (Q8TCT1 whole entry, looked up): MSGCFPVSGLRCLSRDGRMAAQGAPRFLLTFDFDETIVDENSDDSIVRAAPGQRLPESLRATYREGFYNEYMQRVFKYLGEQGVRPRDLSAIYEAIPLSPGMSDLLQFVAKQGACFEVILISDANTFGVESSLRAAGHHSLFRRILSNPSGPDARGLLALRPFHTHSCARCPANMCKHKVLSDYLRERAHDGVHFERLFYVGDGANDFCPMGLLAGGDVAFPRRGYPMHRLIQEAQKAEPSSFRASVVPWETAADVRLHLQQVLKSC
For `N#Cc1ccccc1S(=O)(=O)N1CCN(C(=O)c2cc(-c3ccccc3)nn2-c2ccccc2)CC1`, the inhibition was 14.5%. Work on `Cc1ccc(C)c(S(=O)(=O)Nc2cccc(-n3cnnn3)c2)c1` yielded an inhibition of 34.8%. In the case of `COC(=O)c1ccc(CNC(=O)C2CCC(=O)N(Cc3ccccn3)C2)cc1` (configuration not stated), the inhibition is reported as 11.9%. For `Cc1cc(C)c(C#N)c(N2CCC(C(N)=O)CC2)n1`, the inhibition was -42.6%. In the case of `COc1cc(CN2CCC(n3nccc3NC(=O)CCCc3ccccc3)CC2)ccc1O`, the inhibition is reported as -5%. Compound `C=CCn1c(SCc2ccc(Cl)c(Cl)c2)nnc1C(CO)NC(=O)c1ccc(OC)cc1` (configuration not stated) has an inhibition of -16.9%. With `COc1ccccc1NC(=O)C1CCCN1S(=O)(=O)c1ccc(Cl)cc1` (configuration not stated) the inhibition was 0%. `COc1ccc(-c2noc(CCCC(=O)NC3CCCC3)n2)cc1OC` showed an inhibition of 18.5%. For `Cc1ccc(S(=O)(=O)Cc2cc(-c3ccc(Cl)cc3)no2)cc1`, the inhibition was 65.8% (active). Compound `COc1ccc(OCCC(=O)c2ccc(OC)cc2)cc1` has an inhibition of 20%. For `O=C(CC(c1ccccc1)c1ccccc1)NCC(O)c1ccc([N+](=O)[O-])cc1` (configuration not stated), the inhibition was 12%. `N#Cc1c(N2CCCCC2)nc(N)c2c(N)nc(SCC(=O)O)cc12` was tested, and the inhibition was 60.8% (active). `CCCCn1c(SCc2ncc(-c3ccccc3)o2)nc2cc(S(N)(=O)=O)ccc21` was tested, and the inhibition was 75.4% (active). In the case of `Cc1ccc(NC(=S)Nc2ccc(F)cc2)cc1`, the inhibition is reported as 19.2%. `Cc1ccc2nc(-c3ccc(NC(=O)c4cccnc4)cc3)oc2c1` was tested, and the inhibition was 30.4%. `Cc1nn(C)cc1CNC(=O)Nc1ccc(Cl)cc1` showed an inhibition of 8%. Compound `N#CC(C#N)=CN=c1ccn(Cc2ccc(Cl)cc2Cl)cc1` has an inhibition of 34%. Work on `CCn1cc(CCC(=O)NCc2ccc(F)cc2)c2ccccc21` yielded an inhibition of 38.1%. With `O=C(N/N=C\c1cccnc1)c1cc(-c2ccccc2)nc2c(Cl)cccc12` the inhibition was 9%. `COc1ccc(NC(=O)CSc2nnc(-c3cccs3)n2Cc2ccco2)cc1OC` gave an inhibition of 19.4%. `S=c1[nH]nc(CSCc2ccc(Cl)cc2Cl)n1-c1ccccc1` showed an inhibition of 34.7%. In the case of `CCCc1cc(-c2n[nH]c(=S)n2Cc2ccccc2)cs1`, the inhibition is reported as 82.7% (active). With `Cc1cc(C(=O)CSc2nc(N)cc(=O)[nH]2)c(C)n1Cc1ccco1` the inhibition was 14.9%. For `Cn1c(-c2ccc(F)cc2)cnc1SCC(=O)NCc1ccco1`, the inhibition was 65.2% (active). Work on `COc1ccc(C(=O)NC2CC2)cc1OC1CCN(Cc2ccc(SC)cc2)CC1` yielded an inhibition of 27.3%. Compound `C=CCn1c(CNS(=O)(=O)c2ccc(Br)cc2)nnc1SC` has an inhibition of 38.1%. `COC(=O)c1ccccc1SC1CC(=O)N(c2cccc(C)c2)C1=O` (configuration not stated) showed an inhibition of -11.7%.
